Rows were chosen to be rich in hits. Some 8.1% of all compounds tested hit in one or more screens of this group.
KB-V1 cytotox = qHTS assay for MDR1-selective chemotherapeutics: Primary screen using the drug-selected MDR subline cells KB-V1. KB-V1 MDR cells viability, CellTiter-Glo, 72 h. actives 3.4% (n = 400,000). Potency, µM (titrated, usually from 46.1 µM), actives largely listed as cytotoxic. AID 1347076, 2019; further: on the % scale 0 is the no-effect control and ±100 the full control effect; nearly all actives have a fitted effect of over 60% in size
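Readout: CellTiter-Glo luminescence, 10 min after addition. Cells: KB-V1 MDR subline, 72 h at 37 degrees C with compound. Analysis: corrected, normalized data fitted to concentration-effect curves.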
SW480 rereplic = A quantitative high throughput screen for small molecules that induce DNA re-replication in SW480 colon adenocarcinoma cells; actives 1.8% (n = 340,000); Potency, µM (titrated, usually from 46.1 µM), for the others: at the highest dose re-replication activation, most hits filed as activators; SW480 DNA re-replication, Hoechst DNA content imaging, 48 h; further: % of control where 0% means no effect; nearly all actives have a fitted effect of over 55% in size
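Quantitative HTS format with DMSO vehicle controls; 48 hr drug incubation at 37 C, then 40 min Hoechst staining and scanning imager measurement at 405 nm excitation.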
ELG1 DNA repair = qHTS screen for small molecules that inhibit ELG1-dependent DNA repair in human embryonic kidney (HEK293T) cells expressing luciferase-tagged ELG1; HEK293T ELG1-luciferase reporter, luminescence, 16 h; DNA damage induced by 5-fluorouridine; Potency, µM (top dose mostly 46.1 µM), inactives show at the highest dose activity change, negative = inhibition, hits mostly inhibitors; actives 2.3% (n = 330,000); further: on the % scale 0 is the no-effect control and ±100 the full control effect; nearly all actives have a fitted effect of over 55% in size
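Overnight (16 hr) co-exposure of 2,000 cells/well to 5-fluorouridine and compound at 37 °C preceded detection. Luciferase was quantified via ONE-Glo luminescence; loss of signal denotes inhibition.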
MCF10A rerep = A quantitative high throughput screen for small molecules that induce DNA re-replication in MCF 10a normal breast cells | MCF 10A DNA re-replication, Hoechst nuclear intensity, 48 h | actives 2.9% (n = 350,000) | Potency, µM (series often up to 46.1 µM), inactives show at the highest dose activity, positive = re-replication, most hits filed as activators; further: % of control where 0% means no effect; nearly all actives have a fitted effect of over 50% in size
KB-3-1 cytotox = qHTS assay for MDR1-selective chemotherapeutics: Primary screen using the parental adenocarcinoma cell KB-3-1; AID 1347075, 2019; Potency, µM (series often up to 46.1 µM), most hits filed as cytotoxic; KB-3-1 viability, CellTiter-Glo ATP luminescence, 72 h; actives 1.4% (n = 400,000); further: on the % scale 0 is the no-effect control and ±100 the full control effect; nearly all actives have a fitted effect of over 60% in size
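Cytotoxicity measured as CellTiter-Glo luminescence after 72 h at 37 C. Compound titrations were pinned onto drug-naive KB-3-1 parental adenocarcinoma cells grown in DMEM with 10% FBS, and normalized data fitted to concentration-response curves.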
An asterisk follows results filed as active; i = inactive; ? = inconclusive; . = no result shown. The call rests on the fitted dose curve; in most records, active means well fitted curve in the direction sought with a large enough effect; inconclusive means small, poorly fitted or top-dose-only effect, or another doubt; inactive means no such curve, though single readings can be large; an effect the other way counts as inactive or inconclusive. Potency means the concentration at half of the fitted maximal effect.

SMILES	KB-V1 cytotox	SW480 rereplic	ELG1 DNA repair	MCF10A rerep	KB-3-1 cytotox
O=c1cc(CNC2CCCCC2)c2ccccc2[nH]1	i	-5%	6%	1%	i
CCOC(=O)COc1cc(-n2c(=S)[nH]c3cc(OC)c(OC)cc3c2=O)c(Cl)cc1Cl	i	-5%	-16%	23µM*	i
COc1ccc2nc(NC(=O)CSc3nnc4n3C(C)(C)Cc3ccccc3-4)sc2c1	i	0%	7%	6%	i
Cc1ccc(C)c(NS(=O)(=O)c2cc(C(=O)NCCSC3CCCCC3)ccc2C)c1	?	?	21µM*	?	i
O=C(N/N=C/c1cccnc1)c1cc(-c2ccc(Cl)cc2)nc2ccccc12	?	9%	.	?	i
Cc1nonc1OC(C)CNCCNc1ccc([N+](=O)[O-])cc1 (stereo not drawn)	?	-13%	5%	-56%	i
CCCN(CCC)S(=O)(=O)c1ccc(C(=O)Nc2cccnc2)cc1	i	-5%	?	-1%	i
COc1ccc(C)cc1NC(=O)c1cc2c(s1)CCC2	?	-52%	?	14%	i
CC(=O)NC(CC(=O)NCCc1ccccc1)c1ccccc1 (stereo not drawn)	i	0%	14%	-45%	i
Cc1ccc(NC(=O)C2CCCN(c3ncccn3)C2)c(C)c1 (stereo not drawn)	i	-20%	?	-33%	i
CCOC(=O)c1c(-c2cccs2)csc1NC(=O)CN1CC(C)OC(C)C1 (stereo not drawn)	i	?	?	21µM*	i
COc1ccccc1-c1nnc(NC(=O)c2ccc3c(c2)OCO3)s1	6.5µM*	5.8µM*	-5%	?	5.8µM*
CN(C)S(=O)(=O)c1cccc(NC(=O)CSc2nc3c(cc2C#N)C(=O)CC(C)(C)C3)c1	16µM*	16µM*	?	15µM*	21µM*
CCOC(=O)c1c(C)[nH]c(C(=O)COC(=O)C23CC4CC(CC(Cl)(C4)C2)C3)c1C	i	3%	12µM*	?	i
C=CCCN(C(CC(C)C)C(=O)OC)S(=O)(=O)c1cc(Br)ccc1Br (stereo not drawn)	i	-71%	8%	-46%	?
C1COCCNCCOCCOCCOCCN1	i	10µM*	1%	-6%	i
CCOc1ccc(C(=O)CC(C(=O)O)N2CCN(Cc3ccccc3)CC2)cc1 (stereo not drawn)	i	21%	29%	16µM*	i
C/C(=N\N1CCN(c2ccc(Cl)cc2)CC1)c1ccco1	i	0%	-18%	-1%	i
CCOC(=O)c1[nH]c(C)c(C(=O)N2CCN(c3ccccc3)CC2)c1C	16µM*	1%	3%	4%	i
Cc1[nH]c2ccc(C(=O)NC3CCC(C)CC3)cc2c1C (stereo not drawn)	i	9%	?	-5%	i
CCC1=C(c2ccc(C)cc2)S(=O)(=O)N=C1N1CCC(C(=O)NCc2ccccc2Cl)CC1	i	.	.	.	i
COc1cccc2cc(C(=O)Nc3cc(C)cc(C)c3)/c(=N/NS(=O)(=O)c3ccccc3)oc12	i	?	0%	20%	i
Cc1ccc(S(=O)(=O)N2CCCC2C(=O)N(C)Cc2cccs2)cc1 (stereo not drawn)	21µM*	-6%	?	7%	i
CCOC(=O)c1c(NC(=O)C2=C(C)NC(=S)NC2c2ccc(F)cc2)sc(C)c1C (stereo not drawn)	?	?	7.3µM*	18µM*	i
CC(=O)N1N=C(c2ccc(Br)cc2)CC1c1cn(C)c2ccccc12 (stereo not drawn)	?	24%	2%	18µM*	i
Cc1ccccc1NC(=O)Cc1nc(COC(=O)c2ccc(Cl)c(S(N)(=O)=O)c2)cs1	i	-3%	5.2µM*	3%	i
CCOC(=O)c1c2c3c(c(Cl)ccc3[nH]c1=O)C(=O)c1ccccc1-2	i	-22%	-7%	?	i
COc1ccc(C(C)=O)cc1CSc1nc2ccccc2c(=O)n1-c1ccccc1	i	0%	?	23%	i
